We go through 36 compounds from PubChem BioAssay.

Each structure is given as a SMILES string.

The test system of the test is Sonic hedgehog protein (Shh). Nature of the test: small-molecule binders of Shh protein, primary screen, biochemical, small-molecule microarray, 635/667 nm fluorescence (AID 1151).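 Note: Shh protein binding to compounds spotted on small-molecule microarray slides; score combines spot fluorescence intensity with signal-to-noise across triplicate slides.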 The conditions noted are these: small-molecule microarray binding, 635 nm fluorescence; higher = more signal.
Compound `C[N+](C)(C)CCCCNC(=O)[C@H]1C[C@H]2C(=O)N3CCC[C@H]3C(=O)N2[C@H]1c1ccc(O)cc1` had a composite z-score of 1.86. `O=S(=O)(NCCCO)c1ccc(Br)cc1` had a composite z-score of 0.533. Then `Cc1ccc(S(=O)(=O)N2CC(C(=O)O)=CCC2c2ccccc2)cc1` (stereo unspecified), with -0.861; and `C=CCOC(=O)[C@H]1[C@@H]2C(=O)O[C@@H](c3ccccc3)[C@@H](c3ccccc3)N2[C@@H](c2ccc(OCCOC(=O)[C@@H]3C[C@@H]4C(=O)NCC(=O)N4[C@@H]3c3ccc(O)cc3)cc2)[C@]12C(=O)Nc1ccc(I)cc12`, with 2.04. For `CC(=O)NCCCC[C@@H]1NC(=O)[C@@H]2C[C@H](C(=O)NCCCCCC[N+](C)(C)C)[C@H](c3cccc(OCCO)c3)N2C1=O` the value was 2.04; for `C/C=C/[C@H](CCn1cc([C@H](O)c2ccccc2)nn1)[Si](C)(C)c1ccc(OC)cc1`, -0.478; for `CCCNC(=O)[C@@]1(C)c2ccccc2C(=O)N(Cc2cc(C(F)(F)F)cc(C(F)(F)F)c2)[C@H]1c1ccc(CO)cc1`, 0.103. In the case of `C=C(CCCC)/C(=C/C[C@H](OC(C)=O)c1ccc(CO)o1)c1cc(C(=O)OC)ccc1OC`, the composite z-score was determined as 1.53. For `C=CCCN(CC#C[C@H]1Oc2ccccc2S(=O)(=O)N2CCC[C@@H]12)S(=O)(=O)c1ccc(C)cc1` the value was 0.624; for `CN1C(=O)C2C=CC(C(O)C(c3ccccc3)c3ccccc3)N(Nc3ccccc3)C2C1=O` (stereo unspecified), 0.424. Then `O=C1OCCC/C=C\[C@H]2OC34C=CCN(CCN5CCOCC5)C(=O)[C@H]3N(CCO)C(=O)[C@@H]4C12` (stereo partly specified), with -0.703; and `COCCOC(=O)N1C(=O)[C@@]2(c3cc(C#CC4(O)CCCCCC4)ccc31)[C@H](c1ccc(O)cc1)N1[C@H](c3ccccc3)[C@H](c3ccccc3)OC(=O)[C@H]1[C@@H]2C(=O)N1CCc2cc(OC)c(OC)cc2C1`, with -0.649. Then `COCCn1c(C(=O)N2CCCC2)cc2c1C[C@H]1CN(C(=O)c3ccccc3)[C@@](Cc3ccc(OC)cc3)(C(=O)OC)[C@@H]21`, with -0.89; and `Cc1cc(C)c(C(O)C2C=CC3C(=O)NC(=O)C3N2Nc2ccccn2)c(C)c1` (stereo unspecified), with -0.095. `CC(c1ccccc1)C(O)C1C=CC2C(=O)N(Cc3ccccc3)C(=O)C2N1n1cnnc1` (stereo unspecified) displayed a composite z-score of -0.506.

`O=C(NCC(O)CO)[C@@]1(Cc2ccccc2)N=C(c2ccc(OCCCO)cc2)O[C@H]1c1ccccc1` (stereo partly specified) gave a composite z-score of -0.959. The compound `CC(c1ccccc1)C(O)C1C=CC2C(=O)N(c3ccccc3)C(=O)C2N1Nc1ccccc1F` (stereo unspecified) displayed a composite z-score of -0.0558. For `C=CC[C@@]1(C(=O)NCc2ccccc2)N=C(c2ccc(OCCCO)cc2)O[C@@H]1c1ccccc1CN=[N+]=[N-]` the value was -0.629; for `C=CCN1C(=O)[C@]2(Cc3ccccc31)N=C(c1ccc(OCCCO)cc1)O[C@@H]2c1ccccc1`, 0.308; for `CCCCC(=O)N(Cc1ccccc1F)[C@@H]1CC(C(=O)NCCO)=C[C@H](Oc2c(I)cc(CO)cc2OC)[C@H]1O`, 2.45. Then `Cc1c(NC(=O)/C(C#N)=C/C=C/c2ccccc2)c(=O)n(-c2ccccc2)n1C`, with 0.522; and `CC(C)(C)OC(=O)CC[C@]1(C(=O)NCC(O)CO)N=C(c2ccc(OCCCO)cc2)O[C@H]1c1ccccc1CN=[N+]=[N-]` (stereo partly specified), with -0.535; and `CCCC[C@@H]1C[C@H]1[C@@H](NC(=O)c1ccco1)c1ccccc1`, with -1.88. Then `NC(=O)NCC#Cc1ccc2c(c1)[C@]1(C(=O)N2)[C@H](c2ccccc2OCCO)N2[C@H](c3ccccc3)[C@H](c3ccccc3)OC(=O)[C@H]2[C@@H]1C(=O)N1CCCCCCC1`, with 1.05. Compound `C=C(COC)C(=O)CC[C@H](OC(=O)c1cccnc1)c1ccccc1OCCO` returned a composite z-score of 1.63. Then `C=C(C(=O)CC[C@@H](OC(=O)c1cccnc1)c1ccc(CO)o1)C(C)C`, with 1.75.

Consider `O=C1O[C@H](c2ccccc2)[C@H](c2ccccc2)N2[C@H]1[C@@H](C(=O)Nc1nc3ccccc3s1)[C@]1(C(=O)Nc3ccc(C#CC4=CCCCC4)cc31)[C@H]2c1ccc(OCCO)cc1`, for which the composite z-score was 0.598. Then `COCCOC(=O)N1C(=O)[C@@]2(c3cc(C#Cc4ccc(OC)cc4)ccc31)[C@H](C(N)=O)[C@H]1C(=O)O[C@H](c3ccccc3)[C@H](c3ccccc3)N1[C@@H]2c1ccc(O)cc1`, with -0.692; and `CN1C(=O)C2C(C1=O)C1C=C(c3ccc(CO)cc3)C2C(C2CC2)N1Cc1sc2ccccc2c1Cl` (stereo unspecified), with 0.25. For `CC1CC/C=C\[C@H]2OC34C=CCN(Cn5nnc6ccccc65)C(=O)[C@H]3N(CCCO)C(=O)[C@@H]4C2C(=O)O1` (stereo partly specified) the value was 0.0837. On to `O=P(NCC1(CC2(c3ccccc3)CO2)CC1)(c1ccccc1)c1ccccc1` (stereo unspecified), for which the composite z-score is -1.41. Consider `CCOC(=O)C1=CC[C@@H](c2ccccc2)N(S(=O)(=O)c2ccc(C)cc2)[C@H]1c1ccc(C#N)cc1`, for which the composite z-score is -0.428. Then `COc1cc(NN2C(C(O)c3ccccc3)C=CC3C(=O)N(c4ccccc4)C(=O)C32)cc(OC)c1OC` (stereo unspecified), with 0.89; and `Cn1c2c(c3ccccc31)C(=O)C1NC2C=CC1(C)C(=O)OCc1ccccc1` (stereo unspecified), with -0.699.

For `Cc1ccc(S[C@]2(C(=O)NCCN3CCOCC3)CC(=O)N(C3CCCCC3)[C@@H]2c2ccc(CO)cc2)cc1`, the composite z-score was 0.318.

As for `COCCOC(=O)N1C(=O)[C@@]2(c3cc(C#CC4=CCCCC4)ccc31)[C@H](c1ccc(OCCO)cc1)N1[C@H](c3ccccc3)[C@H](c3ccccc3)OC(=O)[C@H]1[C@@H]2C(=O)Nc1nc2ccccc2s1`, the composite z-score amounted to 0.911.
